Shown are actives, neighbours in structure and some others; about 7.3% of the full set was active somewhere.
Tau fibril FP – tau fibrillization inhibition (FP); P10636; K18 P301L tau heparin fibrillization, Alexa594 FP, 6 h; Potency, µM (highest dose often 57.7 µM), inactives show at the top dose activity, negative = inhibition, hits mostly inhibitors; actives 0.39% (n = 280,000); AID 1468; note: nearly all actives have a fitted effect of over 55% in size
Target sequence (P10636 561-689 P618L limits assumed): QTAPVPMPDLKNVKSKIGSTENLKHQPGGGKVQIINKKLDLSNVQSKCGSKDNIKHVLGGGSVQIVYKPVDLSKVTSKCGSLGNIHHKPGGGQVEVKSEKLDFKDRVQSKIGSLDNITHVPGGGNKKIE
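Read-out: fluorescence polarization of Alexa 594-labeled tau (0.24 uM), 555 nm excitation, 632 nm emission. Mixtures held 15 uM unlabeled K18 P301L, compound and 20 uM heparin, pH 7 acetate buffer, incubated 6 hr at 37 C.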
RORg inh – ROR gamma (mouse) transcription inhibition; P51450; Drosophila S2 Gal4-RORgamma UAS-luciferase reporter, 20 h; Potency, µM (titrated, usually from 53.6 µM), for inactives: top-dose activity change, negative = inhibition, actives largely listed as inhibitors; actives 5.4% (n = 310,000); AID 2551; note: nearly all actives have a fitted effect of over 60% in size
Target sequence (P51450 whole entry, looked up, the tested form may be a part): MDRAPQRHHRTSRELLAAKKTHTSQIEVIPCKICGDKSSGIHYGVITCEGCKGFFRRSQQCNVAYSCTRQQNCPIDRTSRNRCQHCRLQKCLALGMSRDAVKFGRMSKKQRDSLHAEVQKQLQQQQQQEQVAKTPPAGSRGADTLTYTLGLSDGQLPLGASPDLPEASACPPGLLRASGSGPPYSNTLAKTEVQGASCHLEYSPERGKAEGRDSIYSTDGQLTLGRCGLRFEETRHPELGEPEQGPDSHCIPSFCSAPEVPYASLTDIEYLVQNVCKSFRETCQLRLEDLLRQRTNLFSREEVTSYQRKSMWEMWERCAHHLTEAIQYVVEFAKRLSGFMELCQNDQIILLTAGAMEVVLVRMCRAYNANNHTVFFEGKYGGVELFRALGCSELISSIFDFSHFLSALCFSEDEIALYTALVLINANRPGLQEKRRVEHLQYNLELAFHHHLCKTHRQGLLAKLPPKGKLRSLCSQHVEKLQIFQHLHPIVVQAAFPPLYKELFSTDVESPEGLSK
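Luminescence from a UAS-regulated Photinus luciferase reporter in stably transfected Drosophila Schneider cells is measured; decreased signal marks ROR gamma inhibition. Fusion expression is induced by 700 uM copper sulfate for 20 hr.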
Tau fluor counter – counter-screen for tau fibril formation inhibitors | tau K18 P301L Alexa594 fluorescence, heparin fibrillization | Potency, µM (doses to about 57.7 µM), for the others: at the highest dose activity change, negative = decrease | actives 0.93% (n = 280,000) | AID 1463; note: nearly all actives have a fitted effect of over 55% in size
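Human tau K18 P301L (15 uM unlabeled, 0.24 uM Alexa 594-labeled) in 100 mM sodium acetate pH 7 with 20 uM heparin, 6 hr at 37 C. ThT 30 uM added, 1 hr ambient; Alexa 594 FP and total fluorescence read at 555/632 nm.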
VP16 counter – counter-screen for ROR gamma inhibitors: Gal4-VP16 reporter | Drosophila S2 Gal4-VP16 UAS-luciferase, luminescence, 20 h | Potency, µM (titrated, usually from 53.6 µM), without a hit: at the highest dose activity, negative = inhibition, hits mostly inhibitors | actives 3.5% (n = 310,000);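 note: Gal4-VP16 expression switched on by copper sulfate through the metallothionein promoter; nearly all actives have a fitted effect of over 50% in size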
Tau ThT inhib – inhibitors of human tau fibril formation, thioflavin T binding | P10636 | recombinant tau K18 P301L (four-repeat tau fragment), heparin-induced fibrillization, ThT fluorescence | Potency, µM (highest dose often 57.4 µM), for inactives: top-dose activity, negative = inhibition, most hits filed as inhibitors | actives 2.1% (n = 270,000) | AID 1460; note: nearly all actives have a fitted effect of over 55% in size
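Tau K18 P301L fragment (15 uM unlabeled plus 0.24 uM Alexa 594-labeled) in 100 mM sodium acetate pH 7 with compound, fibrillization induced by 20 uM heparin for 6 hr at 37 C. Thioflavin T (30 uM) added, fluorescence read after 1 hr (ex 450, em 510 nm).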
Starred values were filed as active, the others as inactive; ? = inconclusive; · = no result given; [ ] = remark or other dose. Calls come from the whole dose curve; as a rule, active = well fitted curve in the direction sought with a large enough effect; inconclusive = small, poorly fitted or top-dose-only effect, or another doubt; inactive = no such curve, though single readings can be large; an effect the other way counts as inactive or inconclusive. % is set by controls: 0 for no effect and ±100 for the full control effect; potency is the fitted concentration of half-maximal effect.

SMILES	Tau fibril FP	RORg inh	Tau fluor counter	VP16 counter	Tau ThT inhib
O=C(N/N=C/c1ccccc1O)C1CC(=O)N(c2ccc(F)cc2)C1 (centres undefined)	·	2.8µM*	·	6.3µM*	·
COc1ccccc1Nc1ccc(NC(=O)c2cccc([N+](=O)[O-])c2C)cc1	·	-7%	·	14%	·
CCC(Sc1nnc(C)n2c1cc1occc12)C(=O)Nc1ccccc1F (centres undefined)	3%	·	-15%	·	?
CC(=O)N1CCCc2cc(S(=O)(=O)N(CCN(C)C)Cc3ccccc3)ccc21	-2%	·	-10%	·	-10%
COc1ccc(CCN2C(=O)C3C4C=CC(C5CC45)C3C2=O)cc1OC (centres undefined)	-6%	3%	-8%	1%	-9%
COc1ccc(NC(=O)Nc2nc3c(s2)CCCC3)cc1	5%	?	18µM*[quencher]	1%	?
Cc1ccc2nc(-c3ccc(NS(C)(=O)=O)cc3)cc(-c3ccccc3)c2c1	?	?	?	22µM*	-12%
COc1ccc(N2CCC(CNC(=S)Nc3ccc(C)cc3C)C2)cc1 (centres undefined)	9%	0.63µM*	?	?	?
COc1cc(C(=O)O/N=C2\CCCc3c2ccc(OC)c3[N+](=O)[O-])cc(OC)c1OC	-6%	1%	-7%	-11%	-11%
Cc1cc(OCC(=O)N2CCN(c3ccccn3)CC2)cc(C)c1Br	·	-3%	·	2%	·
CCOC(=O)C1(Cc2cccc(OC)c2)CCN(C2CCOCC2)CC1	-18%	37%	-82%	-21%	13µM*
COc1ccc(CN(C(=O)c2ccccc2F)C2CCS(=O)(=O)C2)cc1 (centres undefined)	?	·	-4%	·	2%
Cc1nn(-c2ccccc2)c(C)c1[N+](=O)[O-]	7%	6%	4%	-14%	-5%
CCC1CN(C(=O)N2CCC(C(=O)N3CCN(c4cccc(C)c4C)CC3)CC2)c2ccccc2O1 (centres undefined)	7%	·	5µM*[quencher]	·	-18%
O=C1NC(=S)N/C1=C\C=C\c1ccccc1	-4%	-28%	1%	18%	·
COc1cc2nc(SCc3ccc(Cl)cc3)n3nc(CCn4nc(C)cc4C)nc3c2cc1OC	4%	·	2%	·	3%
O=C(CC12CC3CC(CC(C3)C1)C2)N/N=C\c1ccc[nH]1	13%	7.9µM*	-13%	16µM*	-11%
CCNC(=S)N/N=C/c1cccc(/C=N/NC(=S)NCC)c1	8%	?	11%	-22%	13%
O=C(O)CCC(=O)C(=O)O (tested in a mixture with another compound)	-11%	-9%	-5%	7%	1%
Clc1ccc(Nc2ccc(NCc3ccccc3)nn2)cc1	14%	16%	13µM*[quencher]	8%	?
O=c1c(Cl)c(NCCCO)cnn1-c1nc2ccccc2[nH]1	?	5µM*	-18%	3.5µM*	?
Cc1ccccc1-n1c(C)nc2ccccc21	1%	11µM*	0%	7%[0.365 µM]	-2%
O=C(Cn1ccn(-c2ccc(F)cc2)c(=O)c1=O)Nc1ccc(F)cc1	-8%	·	6%	·	4%
CCC(/C=C1\Sc2ccc(OC)cc2N1CC)=C\c1sc2ccc(OC)cc2[n+]1CCCS(=O)(=O)[O-]	?	17%	0.79µM*[fluorescent]	?	3.5µM*
COc1ccccc1NC(=O)c1cc2ccc(O)cc2o/c1=N\O	5%	0.89µM*	?	2.2µM*	7.1µM*
SMILES	Tau fibril FP	RORg inh	Tau fluor counter	VP16 counter	Tau ThT inhib
Cc1ncc(CO)c(/C=N/NC(=O)c2cc3c(s2)CCCC3)c1O	3%	10µM*	-24%	4%	-17%
Cc1nn(-c2ccccc2)c(N2CCCC2)c1/C=N/NC(=O)c1cc(-c2ccccc2)nc2ccccc12	10%	15%	5%	-19%	6%
CCOC(=O)N/N=C/c1cn(CCCOc2ccc(C)cc2)c2ccccc12	11%	1.4µM*	?	1.8µM*	?
O=C(Nc1nnc(SCC(=O)N2CCCCC2)s1)c1ccccc1F	·	36%	·	-21%	·
COc1ccc(/C=C/C(=O)c2ccc3ccccc3c2O)cc1CN1CCOCC1	-15%	-16%	-23%	-23%	16µM*
Cc1ccc(C(=O)Nc2ccccc2C(=O)OCc2cc(=O)n3nc(C4CC4)sc3n2)cc1	1%	·	9%	·	8%
Cc1cccc(-c2nsc(SCC(=O)Nc3nccs3)n2)c1	-4%	11µM*	-11%	-14%	-11%
O=C(CSc1ncc2c(n1)-c1cc(Cl)ccc1N(Cc1ccccc1F)S2(=O)=O)Nc1cccc(C(F)(F)F)c1	?	·	?	·	7%
Cc1cc(C(=O)Nc2cccc(C(=O)O)c2)c(C)o1	2%	?	-3%	14%	-9%
COc1ccc(CNC(=O)C2CCN(c3nc4ccccc4[nH]3)CC2)c(OC)c1	0%	·	-7%	·	-9%
c1ccc(-c2csc3ncnc(N4CCc5ccccc5C4)c23)cc1	-6%	?	3%	13µM*	7%
CN(Cc1ccccc1)S(=O)(=O)c1ccc2[nH]c3c(c2c1)CCCCC3	?	·	3.5µM*[quencher]	·	0%
CC(C)(C)CC(C)(C)c1ccc(O)c(CN2CCN(CCC#N)CC2)c1	-2%	25µM*	-15%	-24%	-6%
Cc1cc(C(=O)N/N=C/c2cccc([N+](=O)[O-])c2O)n[nH]1	-4%	13µM*	-21%	?	14µM*
CC[n+]1c(/C=C(\C)Nc2ccccc2)sc2ccccc21	4%	-1%[10 µM]	-3%	4%	?
C=CCn1c(NC(=O)c2ccco2)nc2ccccc21	·	4µM*	·	3.5µM*	·
Cc1cc(C)c2nc(C)cc(Nc3cccc(C(=O)O)c3)c2c1	-2%	·	3%	·	0%
COc1ccc(S(=O)(=O)/N=C2/NC(=O)/C(=C\c3ccco3)S2)cc1	10%	-7%	-1%	?	1%
O=C(Nc1ncc(Cc2ccccc2Cl)s1)C1=NCCN1	3%	4µM*	0%	3.2µM*	0%
O=S(=O)(Nc1cccc(CCc2ccccn2)c1)c1cc(Cl)ccc1Cl	-1%	5%	-29%	-1%	-10%
COc1ccc(N2CCN(C(=O)c3cnn(-c4ccc(OC)cc4)c3C3CCN(C(=O)OC(C)(C)C)CC3)CC2)cc1	2%	·	-17%	·	?
COc1cc([N+](=O)[O-])cc(/C=N/NC(=O)CSc2ccccn2)c1O	3%	0.63µM*	-11%	6.3µM*	·
COc1ccc(-c2nn(-c3ccccc3)cc2C(=O)OCC(=O)c2ccc(C)c([N+](=O)[O-])c2)cc1	-6%	?	-18%	18µM*	11%
O=C(O)CC1S/C(=N/N=C/C=C/c2ccccc2)NC1=O (centres undefined)	0%	?	11%	-3%	?
CCOc1ccc(/C=N/NC(=O)c2csc(C)c2C)c(OCC)c1	11%	13µM*	-8%	-9%	?
Cc1ccc(-n2c(-c3ccccc3)c[n+]3c2CCC3)cc1	-2%	?	-3%	?	5%
C/C=C/C(=O)C[C@H]1CC[C@@H](C)[C@@H](CCO)O1	-4%	30%	-6%	-9%	-4%
Cc1cc(C)cc(NC(=O)Cn2c(C(F)(F)F)nc3ccccc32)c1	-10%	·	-13%	·	3%
CCN1CCCc2cc(CN(CCN3CCOCC3)C(=S)Nc3cccc(OC)c3)ccc21	18%	7.1µM*	-24%	-3%[10 µM]	-16%

Screening results deposited in PubChem by National Center for Advancing Translational Sciences (NCATS).
